Experimental data reported in PubChem BioAssay (NCI).
The panel holds about 79,000 compounds, 15% with a hit somewhere; the sample as a whole holds those more often. Cut-off read from the data, not from the text of the source: active = growth inhibition above about 70%; inactive = the rest.

Tests used:
[1] = NCI Yeast Anticancer Drug Screen. Data for the rad50 strain (AID 155);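 note: 0% = growth of vehicle-only cultures of the same strain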; details: S. cerevisiae rad50 strain growth inhibition; at 50.0 µM; hits give high values
How it was run: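 Inhibition values express reduced yeast growth in compound-treated cultures relative to vehicle-treated controls.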

[2] = NCI Yeast Anticancer Drug Screen. Data for the mec2-1 strain (AID 157); details: S. cerevisiae mec2-1 strain, at 50.0 µM, hits give high values
How it was run: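 Mutant yeast (mec2-1) grown with compound; growth inhibition relative to vehicle control reported.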

[3] = NCI Yeast Anticancer Drug Screen. Data for the sgs1 mgt1 strain (AID 161);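 note: 0% = growth of cultures given vehicle only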; details: S. cerevisiae sgs1 mgt1 strain, at 50.0 µM, hits give high values
How it was run: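 Compounds are added to genetically altered yeast, and growth is compared with cultures given vehicle alone to give percent inhibition.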

[4] = NCI Yeast Anticancer Drug Screen. Data for the cln2 rad14 strain (AID 165);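 note: 0% = growth equal to vehicle treated cultures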; details: S. cerevisiae cln2 rad14 strain, at 50.0 µM, hits give high values
How it was run: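 Readout is yeast growth inhibition versus vehicle-treated controls, using a strain with cln2 and rad14 alterations exposed to compound.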

[5] = NCI Yeast Anticancer Drug Screen. Data for the bub3 strain (AID 167); details: S. cerevisiae bub3 mutant strain, at 50.0 µM, hits give high values
How it was run: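 Steps: expose the mutant yeast strain to compound; grow alongside vehicle-treated cultures; measure growth; express inhibition against the vehicle cultures.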

[6] = NCI Yeast Anticancer Drug Screen. Data for the mlh1 rad18 strain (AID 175); details: S. cerevisiae mlh1 rad18 strain growth inhibition; at 50.0 µM; hits give high values
How it was run: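 Genetically defined yeast (DNA repair-deficient) exposed to compounds; growth inhibition determined relative to vehicle.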

Measured: growth inhibition

COc1ccc2c(=O)c([Se]c3coc4cc(OC)ccc4c3=O)coc2c1
inactive: [1] 7.2% | [2] -17.1% | [3] 3.15% | [4] -52.5% | [5] -23.1% | [6] 3.25%

COc1cccc(/C=C/S(=O)(=O)Cc2ccccc2)c1OC
inactive: [1] 9.7% | [2] 4.85% | [3] 4.85% | [4] 23.4% | [5] 7.4% | [6] 26.1%

CC1(C)OC(=O)c2c(cc(N3CCOCC3)oc2=O)O1
inactive: [1] 3.35% | [2] -2.9% | [3] 1.35% | [4] 9.55% | [5] 11.1% | [6] -1.25%

c1ccc2c(c1)CCc1c-2n[nH]c1-c1[nH]nc2c1CCc1ccccc1-2
inactive: [1] -12.1% | [2] -10% | [3] -1.3% | [4] -21.9% | [5] -26.2% | [6] -5%

CC(CC(C)(C)C)C(=O)NC(N)=O (configuration not stated)
inactive: [1] 29.3% | [2] -4.05% | [3] -7.95% | [4] -0.6% | [5] 8.65% | [6] 7.6%

COc1ccc(C2=CC(=O)C(C)(C#N)CC2)cc1 (configuration not stated)
inactive: [1] 3.9% | [2] 25.9% | [3] -4% | [4] 25.1% | [5] 34% | [6] 4.8%

CN1CC(=O)N(CO)/C1=N\CO
inactive: [1] -7.15% | [2] -5.45% | [3] -6.85% | [4] -10.8% | [5] 5.85% | [6] 2.05%

O=C1c2ccccc2C(=O)c2c(Nc3ccc4c5c(cccc35)C(=O)c3ccccc3-4)cccc21
inactive: [1] 23.1% | [2] 6.25% | [3] -14.2% | [4] -31.7% | [5] -8.4% | [6] 13.2%

CCCC(=O)OC1CCCC1
inactive: [1] 27.9% | [2] 27.8% | [3] 20.4% | [4] 24.1% | [5] 21.8% | [6] 28.7%

CN(C)c1ccc(/C=C(\C#N)C(=O)c2ccccc2)cc1Br
inactive: [1] 0.55% | [2] -6.1% | [3] 1.85% | [4] 22.7% | [5] -15.2% | [6] 13.8%

Nc1ccn(C2CC(F)C(CO)O2)c(=O)n1 (configuration not stated)
inactive: [1] 19.6% | [2] 11.2% | [3] 17.2% | [4] 1.5% | [5] 7% | [6] -1.8%

Nc1nc(-c2cc(C(c3ccccc3)c3ccccc3)nc(N)n2)cc(C(c2ccccc2)c2ccccc2)n1
inactive: [1] -6.45% | [2] 13.8% | [3] -24.6% | [4] 3.45% | [5] -2.3% | [6] 9.95%

COc1ccc(C(=O)O[C@H]2[C@@H]3C=CO[C@@H](OC4OC(CO)C(O)C(O)C4O)[C@@H]3[C@@]3(CO)O[C@@H]23)cc1O (some centres not stated)
inactive: [1] 31.9% | [2] 23.9% | [3] -3.4% | [4] 11.7% | [5] 34.3% | [6] 38.6%

O=C(O)c1ccc(C2COc3ccc(Cl)cc3C2)cc1 (configuration not stated)
inactive: [1] -10.8% | [2] -19.8% | [3] -23.8% | [4] 4.7% | [5] -19.2% | [6] -24.2%

COC1(OC)C2(Cl)C3=CCCC=C3C1(Cl)C(Cl)=C2Cl
inactive: [1] 27.5% | [2] 9.45% | [3] 11.7% | [4] 29.8% | [5] 15.6% | [6] -6.65%

COc1cc(C(=O)O)cc(OC)c1OC(C)=O
inactive: [1] 6.65% | [2] -7% | [3] 3.8% | [4] 9% | [5] -34.7% | [6] -8.65%

COc1cc2c(cc1OC)C(c1ccccc1)ON(C)CC2 (configuration not stated)
inactive: [1] -4.15% | [2] -1.7% | [3] -3.35% | [4] -13.4% | [5] 1.45% | [6] 1.35%

Nc1nc(C=O)c(CCc2ccccc2)c(=O)[nH]1
inactive: [1] 6.8% | [2] 8.95% | [3] -7.8% | [4] -28.7% | [5] -11% | [6] -12.4%

O=C1Sc2ccccc2Cn2cccc21
inactive: [1] -1.7% | [2] 13% | [3] 13.3% | [4] -19.6% | [5] -6.3% | [6] 8.7%

c1ccc(CSc2cnnc3ccccc23)cc1
inactive: [1] 3.9% | [2] -10.8% | [3] 6% | [4] -11.1% | [5] 14.1% | [6] 31.9%

Cc1ccccc1NCc1ccccc1
inactive: [1] 25.8% | [2] -3.2% | [3] 15.3% | [4] -29.8% | [5] 0.35% | [6] 23.1%

O=C(CCl)Nc1cc(Cl)c(Cl)cc1Cl
inactive: [1] 32.4% | [2] 21.8% | [3] 58.1% | [4] 2.75% | [5] 64.8% | [6] 37%

CCSc1cccc(C(=O)O)c1
inactive: [1] -23.1% | [2] -2.9% | [3] -3.4% | [4] -27.8% | [5] -22.9% | [6] -7.8%

CCOC(=O)/C(=C/c1cn(C(C)=O)c2ccccc12)P(C)(=O)OCC (configuration not stated)
inactive: [1] 33.2% | [2] 52.5% | [3] 55.5% | [4] 40% | [5] 53.5% | [6] 22.2%

COc1ccc(N2C(=O)C3c4[nH]c5ccc(F)cc5c4C4CCC(C(C)(C)C)CC4C3C2=O)cc1 (configuration not stated)
inactive: [1] -7.05% | [2] -2.3% | [3] 1.55% | [4] 7.45% | [5] -3.2% | [6] 22.1%

COc1cccc(C(N)C(=O)O)c1 (configuration not stated)
inactive: [1] -22.9% | [2] -16.2% | [3] -5.25% | [4] -26.2% | [5] -12.4% | [6] -17.4%

CC(=O)Nc1nnnn1C
inactive: [1] -3.05% | [2] -2.3% | [3] 0.45% | [4] -40.1% | [5] -1.9% | [6] -10.9%

Cc1cccc(-c2nc(N)nc(N)n2)c1
inactive: [1] 11.8% | [2] -9.45% | [3] -1.05% | [4] 18.6% | [5] 7% | [6] 22.4%

O=C(NC(=O)c1ccccc1)OC(c1ccccc1)C1CO1 (configuration not stated)
inactive: [1] -0.7% | [2] 9.65% | [3] 11.4% | [4] 8.55% | [5] -34.1% | [6] 18.8%

O=C(NCCc1ccccc1)c1ccc(Cl)cc1
inactive: [1] 6.25% | [2] 9.8% | [3] 9.9% | [4] 10.8% | [5] 26% | [6] 1.5%

COc1cccc2ccc(C(=O)c3ccccc3)nc12
inactive: [1] 34.2% | [2] -3.2% | [3] 7.8% | [4] 23.6% | [5] 28.2% | [6] 15.9%

CCOC(=O)C1CCCCN1C(=O)OCc1ccccc1 (configuration not stated)
inactive: [1] -6.95% | [2] -1.75% | [3] 0.75% | [4] -8.05% | [5] 20.9% | [6] -42.3%

COC(=O)C(=O)C(C#N)c1c(Cl)cccc1Cl (configuration not stated)
inactive: [1] -5.6% | [2] 39.1% | [3] 0.05% | [4] 8.9% | [5] 1.65% | [6] 34.1%

O=C(OCCN1CCOCC1)C1C[C@@H](O)CN1C(=O)c1ccc2c(c1)OCO2 (some centres not stated)
inactive: [1] -10.8% | [2] -5.85% | [3] 7.7% | [4] 1.9% | [5] -14.2% | [6] 6.25%

Cn1nc(C(F)(F)C(F)(F)C(F)(F)F)nc1C(F)(F)C(F)(F)C(F)(F)F
inactive: [1] 12.6% | [2] 3.6% | [3] 4.45% | [4] -3.75% | [5] -2.15% | [6] 10.6%

COc1cc2ccc1-c1cc(ccc1O)CC1c3cc4c(cc3CCN1C)Oc1c(OC)cc3c(c1O4)C(C2)N(C)CC3 (configuration not stated)
inactive: [1] 1% | [2] -7.15% | [3] -18.5% | [4] -1.7% | [5] -6.15% | [6] 0.25%

OCC1(F)CC1(c1ccccc1)c1ccccc1 (configuration not stated)
inactive: [1] 0.45% | [2] -2.85% | [3] 7.45% | [4] 12.7% | [5] -13.4% | [6] -22.6%

O=C1OI(=O)(O)c2ccccc21 (configuration not stated)
inactive: [1] -4.35% | [2] -5.95% | [3] -7.5% | [4] -36.6% | [5] 5.2% | [6] 2.5%

CN(C)CCCNc1nc2cc(Cl)ccc2o1
inactive: [1] -7.1% | [2] -9.85% | [3] -5.7% | [4] -38.6% | [5] 6.7% | [6] -2.4%

Sc1ccc2ccccc2c1
inactive: [1] 12.4% | [2] 9.15% | [3] -23.3% | [4] -38.4% | [5] -17.1% | [6] -30.4%

O=C(O)C/C=C/CC(=O)O
inactive: [1] -2.25% | [2] -13.5% | [3] -2.7% | [4] 4.45% | [5] 15.4% | [6] -3.15%

Cc1ccc(C)c(NC(=O)C2C(=O)C(=O)N(c3cc(C)ccc3C)C2=O)c1 (configuration not stated)
inactive: [1] 29.4% | [2] -8.3% | [3] -18.5% | [4] 7.2% | [5] -0.95% | [6] 10.7%
